Bioassay records deposited in PubChem BioAssay by National Center for Advancing Translational Sciences (NCATS).
An excerpt weighted towards active compounds, which were near 0.42% of everything screened.
GLS inh: inhibitors of human glutaminase (GLS) | GLS enzymatic activity, qHTS titration | Potency, µM (highest dose often 45.5 µM), inactives show at the top dose activity change, negative = inhibition, actives largely listed as inhibitors | actives 0.21% (n = 410,000) | AID 624170
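hKGA in 45 mM KH2PO4 (pH 8.2), 0.02% Tween-20 with compound, then 1mM L-Glutamine (stock as added) plus glutamate oxidase/HRP/Amplex red coupling mix. Fluorescence read initially and after 30 min at RT; signal change reflects glutamate formation.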
Tb PFK inh: blocks T. brucei phosphofructokinase | O15648 | T. brucei PFK, ADP-Glo luminescence | Potency, µM (highest dose often 57.5 µM), without a hit: top-dose activity, negative = inhibition, actives largely listed as inhibitors | actives 0.17% (n = 330,000);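 further: 0% = uninhibited 1x PFK enzyme wells and -100% = no-enzyme wells; nearly all actives have a fitted effect of over 60% in size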
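Activity is normalized to no-enzyme wells (full inhibition) and 1.25 nM enzyme wells (no inhibition). Reaction: 0.5 mM F6P, 0.1 mM ATP, 45 min RT, ADP-Glo luminescence; concentration-response curves fitted and classed by quality.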
B2AR arrestin: beta2AR (human) beta-arrestin recruitment activity. P07550. beta-arrestin recruitment to beta2AR, cell-based reporter. Potency, µM (titrated, usually from 46.1 µM), for inactives: at the highest dose activation, hits mostly activators. actives 0.02% (n = 330,000);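 further: 0% = DMSO controls and full agonism = EC100 isoproterenol or metaproterenol; nearly all actives have a fitted effect of over 65% in size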
Target sequence (P07550 whole entry, looked up): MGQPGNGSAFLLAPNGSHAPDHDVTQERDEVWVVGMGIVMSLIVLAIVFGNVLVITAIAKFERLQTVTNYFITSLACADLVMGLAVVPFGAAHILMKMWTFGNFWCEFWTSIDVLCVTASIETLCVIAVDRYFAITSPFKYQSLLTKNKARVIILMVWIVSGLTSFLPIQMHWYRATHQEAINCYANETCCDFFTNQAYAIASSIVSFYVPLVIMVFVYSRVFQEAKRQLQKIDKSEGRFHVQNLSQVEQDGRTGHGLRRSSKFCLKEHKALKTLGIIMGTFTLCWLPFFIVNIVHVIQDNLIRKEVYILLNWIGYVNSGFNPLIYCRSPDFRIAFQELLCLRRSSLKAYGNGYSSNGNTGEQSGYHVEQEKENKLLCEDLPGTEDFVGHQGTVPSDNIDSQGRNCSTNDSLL
PGK inhibitor: T. brucei PGK inhibition; PGK/GAPDH coupled, Kinase-Glo luminescence, 60 min; actives 0.043% (n = 380,000); Potency, µM (doses to about 57.5 µM), without a hit: at the top dose activity change, negative = inhibition, hits mostly inhibitors; P07378; further: nearly all actives have a fitted effect of over 60% in size
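Luminescent ATP detection (Kinase-Glo Plus) follows a 60-minute room-temperature incubation, with wells lacking PGK as controls. Buffer: 100 mM TEA (pH 7.6), 5 mM MgCl2, 0.01% Tween-20. Coupling enzyme GAPDH (100 nM final) supplies unstable 1,3-BPG in-well.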
Pin1 inhibitor: human Pin1 inhibition | Q13526 | Pin1 FP peptide displacement, HiFluor488, 10 min | Potency, µM (doses to about 115 µM), inactives show at the top dose activity, negative = inhibition, hits mostly inhibitors | actives 0.009% (n = 390,000) | AID 504891; active means well fitted inhibition curve with a large enough effect in the polarisation, with a control signal flat, not every such curve was filed as active; inconclusive means small, poorly fitted or top-dose-only effect, or effect the other way, or a change in a side signal; inactive means no such curve, though single readings can be large or run the other way; the % refers to the polarisation
Target sequence (Q13526 whole entry, looked up): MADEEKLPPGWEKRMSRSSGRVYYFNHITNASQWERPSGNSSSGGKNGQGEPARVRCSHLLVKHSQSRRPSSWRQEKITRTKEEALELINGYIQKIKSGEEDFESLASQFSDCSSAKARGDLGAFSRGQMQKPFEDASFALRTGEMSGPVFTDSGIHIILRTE
Chronic BCR inh: inhibitors of chronic active B-cell receptor signaling; ABC-DLBCL IkBa-CBG/CBR reporter, luminescence ratio, 4 h; actives 0.05% (n = 340,000); Potency, µM (titrated, usually from 46.1 µM), without a hit: at the top dose activity change, negative = inhibition, actives largely listed as inhibitors; AID 493014; active means well fitted inhibition curve with a large enough effect in the signal ratio, with a control signal flat, not every such curve was filed as active; inconclusive means small, poorly fitted or top-dose-only effect, or effect the other way, or a change in a side signal; the % refers to the signal ratio;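 further: plate controls were basal doxycycline-induced cells for no effect and cells given 10 µM MG132 for full effect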
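Concentration-response series (up to 46 uM) were applied to TMD8 dual-reporter cells for 4 h at 37C with doxycycline. Green/red ratio, after filter-overlap correction, defined %Activity; red signal alone was normalised to basal cells and zero luminescence.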
The depositor's hits bear a star; i = inactive; ? = inconclusive; . = not tested or not shown; ! = not confirmed by another sample; [ ] = another dose, or the depositor's remark. Unless noted, the call rests on the fitted dose curve; in most records, active means well fitted curve in the direction sought with a large enough effect; inconclusive means small, poorly fitted or top-dose-only effect, or another doubt; inactive means no such curve, though single readings can be large; an effect the other way counts as inactive or inconclusive. Unless noted, on the % scale 0 is the no-effect control and ±100 the full control effect; potency means the concentration at half of the fitted maximal effect.

SMILES | GLS inh | Tb PFK inh | B2AR arrestin | PGK inhibitor | Pin1 inhibitor | Chronic BCR inh
NC(=O)C1CCN(c2nc(-c3ccc(OC(F)(F)F)cc3)cs2)CC1 | . | . | . | . | -19.2% | .
C/C(=N/OC(=O)c1ccc(C)cc1)c1cccs1 | -15.8% | ? | 0.5% | 31.6µM* | -1.6% | 1.2%
O=C(N/N=C/c1cccc(O)c1)c1cc(-c2ccccc2)nc2ccccc12 | 1.9% | 1.5% | 0.3% | 5.2% | ? | 0.0%
COc1ccc(O)c(-c2nc3ccccc3c(=O)n2Cc2ccccc2)c1 | . | . | . | . | 1.0% | .
O=C1CCc2cc(S(=O)(=O)Nc3ccc(Cl)cc3)ccc2N1 | . | . | . | . | -0.2% | .
Cn1ccnc1SCC(=O)c1ccc(O)cc1 | -9.2% | 0.3% | -0.6% | -9.7% | -8.4% | -3.3%
O=C(COC(=O)c1c2c(nc3ccccc13)/C(=C/c1ccco1)CC2)NC1CCCC1 | 17.8µM* | -21.2% | -2.0% | -15.9% | ? | 1.9%
O=C(O)c1cc(O)c2c(c1)[C@H]([C@H]1c3cc(C(=O)O)cc(O)c3C(=O)c3c(O[C@@H]4OC(CO)C(O)C(O)C4O)cccc31)c1cccc(O[C@@H]3OC(CO)C(O)C(O)C3O)c1C2=O (stereo not given in full) | -88.4% | . | . | . | . | .
N[C@@H](C(=O)N[C@@H]1C(=O)N2C(C(=O)O)=C(Cl)CS[C@H]12)c1ccccc1 | 11.2µM*! | 1.7% | -0.6% | -8.6% | . | 1.8%
NC(=O)c1cc[n+](CC2=C(C(=O)[O-])N3C(=O)[C@@H](NC(=O)Cc4cccs4)[C@@H]3SC2)cc1 | -12.2%[20 µM] | . | . | . | . | .
COc1cccc(C2=Nc3cccc4cccc(c34)N2)c1 | 11.2µM* | -12.8% | 2.3% | -11.5% | -13.9% | ?
COc1ccc(C2Nc3ccccc3C(=O)N2Cc2ccccc2)cc1COc1ccc(C#N)cc1 (stereo not given) | . | . | . | . | 15.3% | .
N/C(=N\OC(=O)c1ccccc1)c1ccccn1 | -0.4% | ? | 0.1% | ? | -7.5% | ?
O=C(O)c1cc(O)c2c(c1)[C@@H]([C@H]1c3cc(C(=O)O)cc(O)c3C(=O)c3c(O[C@@H]4O[C@H](CO)[C@@H](O)[C@H](O)[C@H]4O)cccc31)c1cccc(O[C@@H]3O[C@H](CO)[C@@H](O)[C@H](O)[C@H]3O)c1C2=O | 1.78µM* | ? | -0.9% | 3.16µM* | 2.51µM* | ?
CN(C)c1cccc(-c2cnc(N3CCC(c4ncc[nH]4)CC3)s2)c1 | . | . | . | . | -1.9% | .
O=C(NCCc1ccccc1)C1CCN(c2nc(-c3ccc(Br)cc3)cs2)CC1 | . | . | . | . | 16.4% | .
Cc1cccc(-n2c3nc(=O)[nH]c(=O)c-3cc3cc([N+](=O)[O-])ccc32)c1 | 5.0% | -10.5% | 0.3% | -11.6% | -4.5% | 11.6µM*
C[C@@H]1CC[C@]2(C(=O)O[C@@H]3O[C@H](CO)[C@@H](O)[C@H](O)[C@H]3O)CC[C@]3(C)C(=CCC4[C@@]5(C)C[C@@H](O)[C@H](O)[C@@](C)(C(=O)O[C@@H]6[C@H](O)C[C@@]7(C)C(CC[C@]8(C)C7CC=C7[C@H]9[C@](C(=O)O[C@@H]%10O[C@H](CO)[C@@H](O)[C@H](O)[C@H]%10O)(CC[C@@H](C)[C@@]9(C)O)CC[C@]78C)[C@@]6(CO)C(=O)O)C5CC[C@]43C)[C@@H]2[C@]1(C)O (stereo not given in full) | 7.08µM* | 0.0% | 6.5% | 5.6% | -2.0% | -1.3%
CNC(=S)N/N=C1\C(=O)c2cccc3cccc1c23 | 18.1% | 2.0% | 3.55µM* | -7.2% | ? | ?
COc1ccc(C(=O)O/N=C(/c2ccccc2)c2ccncc2)cc1 | 3.5% | -6.8% | 0.0% | -7.4% | 8.1% | ?
O=C(N/N=C/c1ccc(O)c(O)c1)c1cc(-c2ccccc2)nc2ccccc12 | 12.6µM* | 2.3% | 0.1% | -1.7% | -6.3% | 0.5%
Oc1ccc(/C=N/NC(=S)Nc2cccnc2)cc1O | 5.01µM* | -19.0% | -0.2% | -15.4% | 0.3% | ?
Cc1ccc(S(=O)(=O)N2CCN(c3nc(-c4ccco4)nc4ccccc34)CC2)cc1 | . | . | . | . | 29.9% | .
CCOC(=O)CSC1=Nc2ccccc2C2=NC(CC(=O)NCc3ccc4c(c3)OCO4)C(=O)N12 (stereo not given) | ? | 0.7% | 0.1% | -5.7% | 3.5% | 0.7%
Oc1c(N=Nc2nn[nH]n2)ccc2ccccc12 | 20µM* | . | . | . | . | .
SMILES | GLS inh | Tb PFK inh | B2AR arrestin | PGK inhibitor | Pin1 inhibitor | Chronic BCR inh
O=c1cc(-c2ccc(O)cc2)oc2c(O)c(O)c(O)c(O)c12 | 11.2µM* | -19.7% | -1.1% | 4.47µM* | ? | 4.7%
N#Cc1nc(Nc2cccc(F)c2)nc(NC2CCCC2)n1 | . | . | . | . | -8.7% | .
COc1cccc(C2c3c(ncn(-c4cccc(C)c4)c3=N)Oc3ccc4ccccc4c32)c1 (stereo not given) | . | . | . | . | 3.0% | .
CC1CCCCC1NC(=O)COC(=O)c1c2c(nc3ccccc13)/C(=C/c1ccco1)CC2 (stereo not given) | -23.0% | -15.8% | -0.6% | -9.7% | . | 4.3%
COc1ccc(Nc2nc(C#N)nc(NC3CCCC3)n2)cc1 | . | . | . | . | 8.0% | .
O=C1CCCC2=C1C(c1ccc(Br)cc1)c1c([nH]c(=S)[nH]c1=O)N2 (stereo not given) | 12.6µM* | -13.0% | 0.1% | 0.9% | -10.6% | ?
O=C(CN1CCN(c2ccccc2O)CC1)NCCCc1ccccc1 | 5.01µM* | 0.4% | 0.2% | 9.3% | 4.5% | -16.6%
Cc1onc(-c2c(F)cccc2Cl)c1C(=O)N[C@@H]1C(=O)N2C(C(=O)O)C(C)(C)S[C@H]12 (stereo not given in full) | 11.2µM* | -10.3% | -0.2% | 1.8% | -12.3% | -3.9%
CCOC(=O)CSC1=Nc2ccccc2C2=NC(CC(=O)NCc3ccc(OC)cc3)C(=O)N12 (stereo not given) | 2.24µM* | -3.0% | -0.3% | -9.6% | -0.1% | 6.9%
C/C(=N\OC(=O)c1ccc(C)cc1)c1sc(C)nc1C | 4.3% | 1.2% | 0.8% | -9.6% | -1.1% | ?
O=c1[nH][nH]c2c(N=Cc3ccccc3O)ccc(F)c12 | 11.2µM* | ? | -0.5% | 15.8µM* | ? | 8.7%
O=C1C=CC2=C3c4cc(O)c(O)cc4CC3(O)COC2=C1O (stereo not given) | ? | . | . | 2.82µM* | ? | .
Nc1ccc(S(=O)(=O)N2CCCN(S(=O)(=O)c3ccc4c(c3)OCCO4)CC2)cc1 | . | . | . | . | -0.6% | .
O=C(NC1CC1)c1cc(-c2ccco2)nc2ccccc12 | ? | -17.1% | -1.1% | ? | 21.3µM* | 0.2%
c1nc(NCc2ccoc2)c2cc(-c3ccc4c(c3)OCO4)ccc2n1 | . | . | . | . | 12.8% | .
Cn1c(=O)c2c(nc(N/N=C/c3ccncc3)n2Cc2ccccc2)n(C)c1=O | 12.6µM* | 0.7% | -0.1% | -7.0% | 6.4% | ?
CC(=O)Nc1sc2c(c1-c1nc3ccccc3s1)CCS(=O)(=O)C2 | . | . | . | . | 16.9% | .
CC(C)(C)NC(=S)N1CCC2CC1c1cc(-c3ccc4c(c3)OCO4)ccc12 (stereo not given) | 15.8µM* | . | . | . | . | .
CC1(C)S[C@@H]2[C@H](NC(=O)Cc3ccccc3)C(=O)N2[C@H]1C(=O)O | 1.2% | 0.0% | -0.2% | -7.0% | -2.4% | -1.3%
COc1ccc(OCc2cc(/C=N\NC(=O)c3ccccc3)ccc2OC)cc1 | -2.5% | -0.5% | -0.1% | -7.2% | 19.7% | ?
O=S(=O)(c1ccccc1)N1CCN(c2nc(-c3ccc(Br)cc3)cs2)CC1 | . | . | . | . | -4.4% | .
